Measurements as given in PubChem BioAssay AID1531 (NMMLSC, 2009).
Out of some 290,000 compounds screened, about 3,300 (1.1%) were called active. Only a selection was taken, and actives are over-represented in it overall. A number with no mark means an inactive call. Rule as the data show it: active = binding response below about 67% or above about 130%; inconclusive = no clear call, values can overlap the other calls; inactive = in between.

Each molecule was assayed against Mitogen-activated protein kinase kinase kinase 2 (Homo sapiens) (UniProt Q9Y2U5) (assay: modulators of MEK5 binding to wildtype MEKK2, primary screen, biochemical, multiplex bead flow cytometry, Alexa488-MEK5 (AID 1531)). Settings: Alexa488-MEK5 binding to MEKK2 WT, at 10 µM, actives lie on both sides.

SMILES	binding response (% of control)
COc1ccc(C2NC(=O)C(=O)/C2=C(\O)c2ccc(Cl)cc2)cc1OC (centres undefined)	109%
O=C(CC1NCCNC1=O)Nc1cc(Cl)cc(Cl)c1 (centres undefined)	108%
CCOc1ccccc1NC(=O)NC1CCCCCCC1	98%
Cc1ccc2c(c1)C1CN(C)CCC1N2C(=O)c1ccccc1NS(=O)(=O)c1ccc(F)cc1C (centres undefined)	98%
COc1ccc(C=C(C#N)C#N)c(CSc2ccccn2)c1	103%
CCN(CC(=O)NCC(=O)Nc1cccc(C)c1C)Cc1ccccc1	103%
CC(=O)N(C)c1ccc(NC(=O)Nc2cccc3ccccc23)cc1	106%
COC(C[C@@H](O)C[C@H](O)[C@H](C)OCc1ccccc1)OC	92%
COc1ccc(OC)c(S(=O)(=O)N2CCCC(C(=O)NCCc3ccccc3)C2)c1 (centres undefined)	100%
COc1ccc(S(=O)(=O)N2CCC(C(=O)NCCC(=O)NCc3cccc(OC)c3)CC2)cc1	104%
Cc1ccccc1CN1C(=O)c2ccccc2Sc2ccc(C(=O)NCCCN3CCOCC3)cc21	110%
C#CCOCCOCCOCCNc1nc(N2CCN(C(=O)[C@H](CCC(=O)O)n3cc(C(N)CO)nn3)CC2)nc(N2CCN(C(=O)[C@H](CCCCN)n3cc(C(N)[C@H](C)CC)nn3)CC2)n1 (some centres undefined)	97%
CCC(C)C(=O)Nc1ccccc1N1CCN(c2ccc(F)cc2)CC1 (centres undefined)	101%
Cc1cc(C)cc(C(=O)NCCN2CCOCC2)c1	109%
COc1ccc(N=Cc2c(O)[nH]c3ccccc23)cc1OC	103%
Cn1c(C(=O)N2CCCC(C(=O)NCc3ccccc3)C2)cc2sccc21 (centres undefined)	102%
CC(=O)Nc1ccc(S(=O)(=O)Nc2nccc(/C=C/c3ccccc3F)n2)cc1	-6% (active)
Cc1cc(C)c2nc(N(CCN(C)C)C(=O)/C=C/c3cccs3)sc2c1	165% (active)
Nc1ccc(S(=O)(=O)Nc2nccc(/C=C/c3ccc(Br)s3)n2)cc1	93%
CN(C(=O)CC1C(=O)NCCN1Cc1ccc(F)cc1Cl)C1CCCCC1 (centres undefined)	101%

SMILES	binding response (% of control)
Cc1ccc(C2CC(c3cccc(NS(C)(=O)=O)c3)=NN2S(C)(=O)=O)cc1 (centres undefined)	20% (active)
C=CCOc1ccccc1NC(=O)CN1C(=O)CNC1=O	106%
COc1ccc(CCNC(=O)C2CCCN(S(=O)(=O)c3ccc(OC)cc3)C2)cc1 (centres undefined)	94%
Cc1[nH]c2ccccc2c1/C=N/NC(=O)CNC(=O)c1ccc2c(c1)OCO2	100%
O=C(OCc1cc2ccccc2[nH]c1=O)c1cccnc1	109%
Cc1cccc(C)c1NC(=O)C1(C)c2cccc[n+]2CC(=O)N1Cc1cccs1 (centres undefined)	-5% (active)
CN(C)CCCN(C(=O)c1ccc(S(=O)(=O)N2CCCc3ccccc32)cc1)c1nc2ccc(F)cc2s1	232% (active)
COc1ccccc1NC(=S)N1CCN(C(c2ccccc2)c2ccccc2)CC1	98%
CCCCC1(C(=O)OCC)NC(c2ccc(O)cc2)C2C(=O)N(c3ccccc3)C(=O)C21 (centres undefined)	99%
Cc1ccc(-c2ccc(=O)n(CC(=O)NCCCN3CCCCC3)n2)cc1	109%
CCOc1ccc2nc(N(CCN(C)C)C(=O)c3ccc4ccccc4c3)sc2c1	129%
COc1cc(C(=O)NCCOC(=O)c2cccc(N(C)C)c2)cc(OC)c1OC	96%
N#C[C@]1(S(=O)(=O)c2ccccc2)C[C@@H]2ON=C(c3cccc(Br)c3)[C@@H]2C1	91%
CCn1cc(CN2CCC(C(=O)Nc3cccc(-c4cccc(Cl)c4)c3)CC2)c(C)n1	166% (active)
CC(C)(C)NC(=O)c1ccc(Cn2cc(C(F)(F)F)ccc2=O)cc1	101%
COc1cccc2sc(N(CCCN(C)C)C(=O)CCS(=O)(=O)c3ccccc3)nc12	105%
CCOC(=O)c1cccc(NC(=O)c2ccc(F)cc2F)c1	105%
C#CCOCCOCCOCCNc1nc(N2CCN(C(=O)[C@H](Cc3ccc(O)cc3)n3cc(C(N)CC(C)C)nn3)CC2)nc(N2CCN(C(=O)[C@H](CCC(=O)O)n3cc(C(N)[C@H](C)CC)nn3)CC2)n1 (some centres undefined)	106%
CCOC(=O)c1cc(-c2nnc(-c3cc(OC)c(OC)c(OC)c3)o2)c(C)nc1C	104%
CC(C)(C)NC(=O)Cn1cnc2cc([N+](=O)[O-])ccc2c1=O	88%

SMILES	binding response (% of control)
CN(C)CCCNC(=O)/C=C/c1ccc(OCc2c(F)cccc2Cl)cc1	170% (active)
CCc1nnc(NC(=O)CCN(c2ccc(C)cc2)S(=O)(=O)c2ccccc2)s1	108%
O=C1Nc2cc(C(=O)N3CCN(c4ccc(F)cc4)CC3)ccc2NC1CSCc1cccc(F)c1 (centres undefined)	87%
COC(=O)c1c(NC(=O)COC(=O)[C@@H](NS(=O)(=O)c2ccccc2)C(C)C)sc2c1CCC2	1% [inhibitor] (active)
COc1ccc(C2CC(c3cccs3)=NN2C(=O)CCC(=O)O)cc1OC (centres undefined)	108%
CC(=O)c1cc(CN2CCC(C(=O)Nc3cccc(-c4cscn4)c3)CC2)cs1	116%
O=C(Nc1ccc2ccccc2c1)Nc1ccc2snnc2c1	158% (active)
CCCCCCCCCCCCN1[C@@H](CC(C)=O)c2cc(F)cc(F)c2S1(=O)=O	103%
COc1cc2ccccc2cc1C(=O)N(CCN(C)C)c1nc2c(F)cccc2s1	113%
CC(C)(C)n1nc(Cc2cccc3ccccc23)c(C#N)c1N	98%
NC(N)=Nc1nc(-c2ccccc2)c2cc(Cl)ccc2n1	150% (active)
CCOc1ccc(CNC(=O)C2CCCN(c3nnc(C)c4c(C)n(-c5ccccc5)nc34)C2)cc1 (centres undefined)	105%
COc1ccc2nc(C)cc(Nc3cccc(C(=O)O)c3)c2c1	110%
Cc1ccc(OCC(O)CN2CCN(CC(O)COc3ccc(C)cc3Cl)CC2)c(Cl)c1 (centres undefined)	134% (active)
COc1ccccc1NC(=O)CN(c1ccccc1OC)S(=O)(=O)c1ccccc1	99%
Cc1ccc2sc(N(CCN(C)C)C(=O)/C=C/c3cccs3)nc2c1C	151% (active)
N#CCSc1nc(-c2ccccc2)nc2ccc(F)cc12	100%
Cc1ccc(-c2csc(NCCc3nc4cc(Cl)c(Cl)cc4n3CCOCCO)n2)cc1	105%
CCCCN1C(N)=NC[C@@H]1Cc1ccccc1	100%
